Assay outcomes (PubChem BioAssay)
KDM5B inh – inhibitors of human KDM5B histone demethylase. Q9UGL1. KDM5B demethylase, FDH-coupled NADH fluorescence (FDH is formaldehyde dehydrogenase). Potency, µM (highest dose often 57.7 µM), hits mostly inhibitors. 220,000 tested, 2.6% active. AID 1347165; active = well fitted inhibition curve with a large enough effect; also: nearly all actives have a fitted effect of over 70% in size
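KDM5BΔAP (200 nM final) in 50 mM HEPES pH 7.5, 0.01% Tween-20 was preincubated 10 min at RT with compound over a concentration range. Substrate mix (H3K4me3 12.5 µM, α-KG 25 µM, Fe²⁺, ascorbate, NAD⁺, FDH) was added, and NADH fluorescence change over 30 min gave dose-response curves.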
Of the large screens only hits and unclear results are named; the others gave an inactive call; ! = not confirmed by another sample. Only a selection was taken, and hits are over-represented in it overall.

O=C(CCc1ncc(-c2ccc(F)cc2)o1)NCCc1ccc(F)cc1	none
CSc1ccccc1C(=O)Nc1ccccc1Sc1ccccc1	none
CN1CCC(Oc2ccc(C(=O)NCCc3ccccn3)cn2)CC1	none
N#Cc1cccc(-c2ccnc(N[C@H]3CO[C@H]4[C@@H]3OC[C@H]4OC(=O)Nc3cccc(C(F)(F)F)c3)n2)c1	none
COc1ccc(CN2CCNc3cc(-c4ccccc4)ncc3C2)cc1O	none
Cc1ccc(S(=O)(=O)N2CCC(CCC(=O)NCc3cccc(C)c3)CC2)cc1	none
c1coc(-c2nc3ccncc3[nH]2)c1	KDM5B inh 32µM!
NNc1ccc(S(=O)(=O)O)cc1	none
COc1cc(CCC(=O)NCc2cccs2)cc(OC)c1OC	none
Cc1cccc(C(=O)Nc2ccc(C(=O)OCc3cc(=O)n4ccsc4n3)cc2)c1	none
O=C(O)CSCc1ccncc1	none
C=CCCC(CN1CCCOCC1)Oc1cc(C#N)ccn1 (configuration not stated)	KDM5B inh 28µM
Cc1ccc(NC(=O)c2ccc(C(F)(F)F)cc2)c(F)c1	none
COc1ccc(-c2cc(C(=O)NCCC(=O)N3CCOCC3)c3ccccc3n2)cc1OC	none
CCN(c1ccccc1)S(=O)(=O)c1ccc(C(=O)Nc2nc3ccccc3[nH]2)cc1	none
CCOC(=O)C(=O)Nc1ccccc1OC	none
CC(=O)Nc1cc(C(=O)NC2CCCCC2)c2ccc(C)nc2c1	KDM5B inh 22µM
COc1ccc(C(=O)Nc2ccc3oc(-c4cccc(Cl)c4)nc3c2)cc1	none
COCCNC(=O)c1nc(-c2cccc(C(F)(F)F)c2)c2cnccn12	KDM5B inh 25µM
Cc1nc2ccc(NC(=O)CC3C=CCC3)cc2s1 (configuration not stated)	none
COc1cccc(NC(=O)CSc2nc3ccccc3o2)c1	none
CC1CCN(CCNC(=O)c2cc3cn(C(C)C)cc3s2)CC1	KDM5B inh 14µM
C1CCC(c2nc(CCOCC3CCOCC3)no2)NC1 (configuration not stated)	KDM5B inh 32µM
CC(C)NC(=O)c1nc(-c2cccnc2)c2cnccn12	KDM5B inh 35µM
Cn1ncc2c(NC3CCC(c4ccccc4)CC3)ncnc21 (configuration not stated)	none
N#Cc1cccc(C(=O)N2CCC(n3cc(-c4nc(-c5ccccc5)no4)nn3)C2)c1 (configuration not stated)	none
O=C(CCC1CCCN(Cc2cccnc2)C1)Nc1ccccc1F (configuration not stated)	none
N#CC1=C(N)Oc2n[nH]c(-c3ccccc3)c2C12C(=O)N(Cc1cccc(F)c1)c1ccccc12 (configuration not stated)	none
O=c1cc(-c2ccncc2)nc(-c2ccc(CN3CC[C@@H](O)C3)cc2)[nH]1	none
Cc1ccc(C(=O)OCCOc2ccccc2Cl)cc1O	none
CCc1c(C(=O)NCc2cccnc2N2CCOCC2)cnn1-c1ccc(F)cc1	none
CC(=O)c1ccc(NC(=O)C23CC4CC(CC(C4)C2)C3)cc1	none
CN(C)N1C(=O)CC(c2cccc(Cl)c2Cl)C2=C1CC(C)(C)CC2=O (configuration not stated)	none
CN1[C@@H](c2ccc(Cl)cc2)[C@@H](C(=O)NCCc2cnc[nH]2)C[C@@]1(C)C(=O)O	none
O=Cc1ccc(-c2cc(C(F)(F)F)ccc2Cl)o1	none
COc1cccc(C(=O)NC2CCN(c3cc(C(F)(F)F)nc(C)n3)CC2)c1OC	none
Cc1ncc(-c2ccc(C)c(S(=O)(=O)Nc3ccc(Cl)cc3F)c2)o1	none
Cc1nn(C)c2nc(NCCC(=O)N3CCCC3)sc12	none
Cc1ccc(NC(=O)Cn2ccn3nc(-c4ccc(F)cc4)c(CO)c3c2=O)c(Cl)c1	none
Cc1ccc(C(=O)C2CCCCC2)cc1	none
COc1cc(F)cc(-c2cnc3[nH]cc(CC(=O)N4CCOCC4)c3c2)c1	KDM5B inh 35µM
Cc1ccc(-c2noc([C@@H]3C[C@@H](O)CN3CC3CC3)n2)cc1F	none
COc1ccc(NC(=O)C2(C)CCc3cnc(NCc4ccccc4)nc32)cn1 (configuration not stated)	KDM5B inh 39.8µM
Cc1ccc(CN2CC[C@H](c3nc4cc(C)ccc4o3)C2)cc1	none
N#CCCN(C(=S)Nc1ccc(SC(F)F)cc1)c1ccccc1	none
CCNc1c(NC(=O)NCc2cccc(OC)c2)c(=O)oc2ccccc12	none
Cc1ccc2c(C(=O)NC3CCN(C)CC3)cc(NC(=O)C3CCC3)cc2n1	KDM5B inh 22µM
COc1ccc(-c2cc(=O)oc3cc(OCC(=O)NCCN4CCOCC4)ccc23)cc1	none
COc1ccc(S(=O)(=O)NCC2Cn3cccc3C(=O)N2Cc2ccccc2)cc1 (configuration not stated)	none
Cc1cccc(-c2noc(C34CC5CC(CC(C5)C3)C4)n2)c1	none
CCOc1ccc(NC(=O)c2c(C)nn(-c3cccc(C)c3)c2-n2cccc2)cc1	none
COc1cccc(-c2cc3c(=O)n(CCNC(=O)Cc4cccc(F)c4)ccn3n2)c1	none
Fc1ccc(CNC(=S)Nc2cccc(F)c2)cc1	none
Cn1cc(C(=O)Nc2ccc(Cl)c(Cl)c2)cn1	none
Cc1ccc(C(=O)N2CCN(C3CCN(CCc4ccccc4)C3=O)CC2)cc1F (configuration not stated)	none
O=C(NCc1nnc2ccc(-c3ccccc3)nn12)c1ccc(Cl)cc1	KDM5B inh 28.2µM
COc1cccc(C(=O)NC2CC(=O)N(c3ccc(Cl)cc3)C2)c1OC (configuration not stated)	none
O=C1NCCN2CC3(CCN(C(=O)CC4CCCC4)CC3)CC12 (configuration not stated)	none
CC(=O)Nc1cccc(-c2cnc3n[nH]c(-c4sccc4C)c3n2)c1	none
Cc1cc2cc(-c3c(C)noc3C)nc(Nc3ccc(Cl)cc3)c2o1	KDM5B inh 22µM
CCNC(=O)N[C@H]1CO[C@H]2[C@@H]1OC[C@@H]2Nc1nccc(-c2ccc(-c3ccccc3)cc2)n1	none
COc1cccc(N2CCN(C(=O)c3c(C)oc4ncnc(N5CCOCC5)c34)CC2)c1	none
COCC(=O)N1CCC(Oc2ccc(C(=O)NCCN3CCNC3=O)cc2)CC1	none
O=C(NNC(=O)c1ccc(Cl)nc1)c1ccncc1	none
CCn1cc2c3c(cccc31)CN(C(=O)c1ccc(OC)c(F)c1)CC2	KDM5B inh 32µM
O=C(C[C@@H]1CCNC[C@@H]1Cc1cc(CC2CCCCC2)on1)NCc1ccccc1	none
CCCOc1nccnc1NC1CCN(C(=O)c2ccsc2)CC1	KDM5B inh 28µM
